Test results from PubChem BioAssay AID1159580 (chemical genetic matrix, 2015).
Among all 5,500 compounds or so, about 2,000 (36%) were called active. Roughly 18% stayed inconclusive and do not appear here. Cut-off read from the data, not from the text of the source: active = normalized growth mostly below about 0.91 (no sharp cut-off); inconclusive = no clear call, values can overlap the other calls; inactive = mostly above about 0.92. The list shows a part of the results.

Assay: chemical genetic growth profiling, strain panel (AID 1159580);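 note: tested at 20 µM; growth read once vehicle control cultures reached saturation at 30 °C; 1 = growth at the plate median or of vehicle wells; lower values mean less growth of the strain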
Details: S. cerevisiae deletion strains, growth OD

Measured: normalized growth

CCCCCCCCCCCC1=C(O)C(=O)C=C(O)C1=O
active: locus YAL013W, strain DEP1, active compounds read low 0.662 | locus YAL021C, strain ccr4, active compounds read low 0.835 | locus YAL026C, strain drs2, active compounds read low 0.394 | locus YAL030W, strain snc1, active compounds read low 0.889 | locus YBL061C, strain skt5, active compounds read low 0.795 | locus YBR009C, strain hhf1, active compounds read low 0.853 | locus YBR023C, strain chs3, active compounds read low 0.815 | locus YBR171W, strain sec66, active compounds read low 0.853 | locus YBR231C, strain swc5, active compounds read low 0.77 | locus YBR279W, strain paf1, active compounds read low 0.762 | locus YCL011C, strain gbp2, active compounds read low 0.822 | locus YCL016C, strain dcc1, active compounds read low 0.886 | locus YCL029C, strain bik1, active compounds read low 0.89 | locus YCL061C, strain MRC1, active compounds read low 0.628 | locus YCL069W, strain vba3, active compounds read low 0.538 | locus YCR088W, strain abp1, active compounds read low 0.723 | locus YDL035C, strain GPR1, active compounds read low 0.525 | locus YDL074C, strain BRE1, active compounds read low 0.365 | locus YDL185W, strain tfp1, active compounds read low 0.503 | locus YDL192W, strain arf1, active compounds read low 0.834 | locus YDR001C, strain nth1, active compounds read low 0.786 | locus YDR069C, strain doa4, active compounds read low 0.692 | locus YDR101C, strain arx1, active compounds read low 0.871 | locus YDR137W, strain rgp1, active compounds read low 0.81 | locus YDR150W, strain NUM1, active compounds read low 0.673 | locus YDR159W, strain sac3, active compounds read low 0.822 | locus YDR162C, strain NBP2, active compounds read low 0.338 | locus YDR195W, strain ref2 0.853 | locus YDR297W, strain sur2, active compounds read low 0.87 | locus YDR334W, strain swr1, active compounds read low 0.259 | locus YDR335W, strain msn5, active compounds read low 0.599 | locus YDR392W, strain spt3, active compounds read low 0.16 | locus YDR502C, strain sam2, active compounds read low 0.886 | locus YEL003W, strain gim4, active compounds read low 0.851 | locus YEL037C, strain rad23, active compounds read low 0.467 | locus YEL061C, strain CIN8 (second series), active compounds read low 0.493 | locus YEL061C, strain CIN8, active compounds read low 0.665 | locus YER015W, strain faa2, active compounds read low 0.748 | locus YER111C, strain swi4, active compounds read low 0.265 | locus YER155C, strain BEM2 (second series), active compounds read low 0.615 | locus YFR010W, strain ubp6, active compounds read low 0.507 | locus YGL078C, strain dbp3, active compounds read low 0.822 | locus YGL086W, strain mad1, active compounds read low 0.798 | locus YGL167C, strain pmr1, active compounds read low 0.882 | locus YGL173C, strain kem1, active compounds read low 0.703 | locus YGL227W, strain vid30, active compounds read low 0.909 | locus YGL253W, strain hxk2, active compounds read low 0.359 | locus YGR078C, strain PAC10, active compounds read low 0.684 | locus YGR135W, strain pre9, active compounds read low 0.888 | locus YHR013C, strain ard1, active compounds read low 0.743 | locus YHR027C, strain rpn1, active compounds read low 0.605 | locus YHR030C, strain SLT2, active compounds read low 0.596 | locus YHR129C, strain ARP1, active compounds read low 0.67 | locus YHR142W, strain chs7, active compounds read low 0.274 | locus YHR200W, strain rpn10, active compounds read low 0.89 | locus YIL066C, strain RNR3, active compounds read low 0.856 | locus YIL125W, strain kgd1, active compounds read low 0.623 | locus YJL092W, strain hpr5, active compounds read low 0.684 | locus YJL095W, strain BCK1 (second series), active compounds read low 0.88 | locus YJL095W, strain BCK1, active compounds read low 0.68 | locus YJL115W, strain asf1, active compounds read low 0.72 | locus YJL154C, strain vps35, active compounds read low 0.521 | locus YJL164C, strain tpk1, active compounds read low 0.83 | locus YJL166W, strain qcr8, active compounds read low 0.792
inactive: locus YBR021W, strain FUR4, active compounds read low 0.916 | locus YBR229C, strain ROT2, active compounds read low 1 | locus YDL005C, strain med2, active compounds read low 0.961 | locus YDL040C, strain nat1, active compounds read low 0.95 | locus YDL101C, strain DUN1, active compounds read low 0.994 | locus YDL134C, strain PPH21, active compounds read low 0.956 | locus YDR318W, strain mcm21, active compounds read low 0.955 | locus YDR388W, active compounds read low 0.98 | locus YER016W, strain bim1, active compounds read low 0.944 | locus YER110C, active compounds read low 0.976 | locus YER155C, strain BEM2, active compounds read low 0.925 | locus YER167W, strain BCK2, active compounds read low 0.952 | locus YGL240W, strain doc1, active compounds read low 0.923 | locus YGL248W, strain PDE1, active compounds read low 0.92 | locus YGR252W, strain gcn5, active compounds read low 0.95 | locus YHR079C, strain IRE1 (second series), active compounds read low 0.991 | locus YHR094C, strain hxt1, active compounds read low 0.994 | locus YIL073C, strain SPO22, active compounds read low 0.933 | locus YIR030C, strain dcg1, active compounds read low 0.972 | locus YJL129C, strain trk1, active compounds read low 0.999 | locus YJL134W, strain LCB3, active compounds read low 0.984
